Our source for the Percent Effect values is ChEMBL document CHEMBL3988442, “University of Dundee, Small-Polar-MMV Screening Library” (2021).

For part of these data: Measured potencies and affinities stand elsewhere.

What all share (set-up): scale not given: direction of the effect not stated beside the values
The target in experiment [1] is Protein translocase subunit SecA (Escherichia coli (strain K12)) (UniProt P10408). In words: Assay to Identify E. coli SecA ATPase Inhibitors. In kind it is functional. The settings on record: 30 µM.
Experiment [2] concerns the target T1, Ubiquitin-activating enzyme e1, putative (Leishmania donovani (strain BPK282A1)) (UniProt E9BSI1).
T1 sequence (whole entry): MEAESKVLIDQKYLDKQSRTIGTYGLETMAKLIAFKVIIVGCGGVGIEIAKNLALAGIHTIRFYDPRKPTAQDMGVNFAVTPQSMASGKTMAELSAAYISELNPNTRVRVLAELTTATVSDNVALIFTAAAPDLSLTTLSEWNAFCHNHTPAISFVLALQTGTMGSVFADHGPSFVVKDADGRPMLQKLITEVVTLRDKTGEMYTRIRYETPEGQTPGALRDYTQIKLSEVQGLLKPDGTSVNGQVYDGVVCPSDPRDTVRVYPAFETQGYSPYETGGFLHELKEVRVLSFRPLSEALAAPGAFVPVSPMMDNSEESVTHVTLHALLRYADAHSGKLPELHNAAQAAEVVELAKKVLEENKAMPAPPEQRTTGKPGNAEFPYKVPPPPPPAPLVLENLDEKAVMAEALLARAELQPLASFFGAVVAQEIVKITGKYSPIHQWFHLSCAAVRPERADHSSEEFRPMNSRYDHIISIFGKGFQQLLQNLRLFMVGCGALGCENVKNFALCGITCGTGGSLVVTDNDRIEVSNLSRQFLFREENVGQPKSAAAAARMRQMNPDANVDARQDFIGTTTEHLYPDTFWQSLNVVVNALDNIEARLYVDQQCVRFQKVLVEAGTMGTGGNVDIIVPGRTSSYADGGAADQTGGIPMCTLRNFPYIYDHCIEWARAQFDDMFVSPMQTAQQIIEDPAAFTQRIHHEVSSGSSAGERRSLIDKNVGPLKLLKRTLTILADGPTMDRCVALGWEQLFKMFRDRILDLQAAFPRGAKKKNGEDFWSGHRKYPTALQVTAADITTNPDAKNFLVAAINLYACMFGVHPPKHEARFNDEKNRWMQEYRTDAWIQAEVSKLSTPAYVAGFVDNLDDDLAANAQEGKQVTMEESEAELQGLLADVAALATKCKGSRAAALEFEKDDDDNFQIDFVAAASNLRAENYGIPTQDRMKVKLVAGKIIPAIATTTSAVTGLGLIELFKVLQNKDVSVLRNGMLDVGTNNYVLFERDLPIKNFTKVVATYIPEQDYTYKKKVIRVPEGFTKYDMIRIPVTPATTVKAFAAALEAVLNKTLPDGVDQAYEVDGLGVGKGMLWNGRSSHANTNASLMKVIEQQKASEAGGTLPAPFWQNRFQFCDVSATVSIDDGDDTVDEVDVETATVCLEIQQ
In words: Leishmania donovani Ubiquitin Activating Enzyme (LdE1). It is filed as functional. The following applies: 30 µM.

Experiment [3] deals with Sialic acid-binding Ig-like lectin 9 (Homo sapiens) (UniProt Q9Y336). The experiment can be described thus: Hs-Siglec9 ALPHAscreen SOP 20170721. The settings on record: 10 µM. In general terms: In Alpha technology, singlet oxygen from a donor bead excites a nearby acceptor bead.
Experiment [4] deals with Trypanosoma cruzi. In words: Trypanosoma cruzi phosphomannomutase and mannose-1-phosphate guanylyltransferase assay. In kind it is functional. The following applies: 10 µM.
In experiment [5] the target is T2, Arginase-2, mitochondrial (Homo sapiens) (UniProt P78540).
T2 sequence (whole entry): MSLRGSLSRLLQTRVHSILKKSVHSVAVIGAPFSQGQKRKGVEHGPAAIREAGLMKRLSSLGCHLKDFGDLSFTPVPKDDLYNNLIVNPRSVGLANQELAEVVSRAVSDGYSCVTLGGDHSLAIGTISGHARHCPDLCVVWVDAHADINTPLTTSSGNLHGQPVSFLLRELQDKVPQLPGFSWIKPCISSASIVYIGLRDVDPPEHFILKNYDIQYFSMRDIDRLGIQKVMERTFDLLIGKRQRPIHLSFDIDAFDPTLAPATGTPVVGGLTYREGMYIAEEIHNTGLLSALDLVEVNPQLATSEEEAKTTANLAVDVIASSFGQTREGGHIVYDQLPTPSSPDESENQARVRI
In words: in vitro enzyme assay to detect the production of urea directly proportional to the activity of Arginase II. Also: in the data most compounds retested in dose-response had high values. In kind it is functional. The settings on record: 33.3 µM.

The target of experiment [6] is T3, Proteasome subunit beta (Trypanosoma cruzi) (UniProt O96673).
T3 sequence (whole entry): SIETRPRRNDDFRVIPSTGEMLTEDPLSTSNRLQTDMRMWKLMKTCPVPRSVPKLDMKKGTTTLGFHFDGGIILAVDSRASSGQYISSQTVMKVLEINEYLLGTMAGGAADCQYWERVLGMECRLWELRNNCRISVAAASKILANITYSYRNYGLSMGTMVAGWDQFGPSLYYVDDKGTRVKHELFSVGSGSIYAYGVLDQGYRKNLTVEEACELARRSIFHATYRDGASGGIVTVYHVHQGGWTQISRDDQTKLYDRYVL
The experiment can be described thus: Trypanosoma cruzi proteasome chymotrypsin-like activity (TcProtChymo) assay. Also: in the data most compounds retested in dose-response had high values. In kind it is functional. The settings on record: 9.37 µM.

Experiment [7] is filed under the species Homo sapiens. In words: To identify inhibition of the IFN signalling (Jak-Stat) pathway via expression of an eGFP reporter gene under the control of an IFN-stimulated response element (ISRE) containing MxA promoter. In kind it is functional. The settings on record: 30 µM. (In a reporter assay the amount or activity of a reporter protein is the signal.)
Experiment [8] deals with T4, Tyrosyl-tRNA synthetase, putative (Trypanosoma cruzi (strain CL Brener)) (UniProt Q4DSP6).
T4 sequence (whole entry): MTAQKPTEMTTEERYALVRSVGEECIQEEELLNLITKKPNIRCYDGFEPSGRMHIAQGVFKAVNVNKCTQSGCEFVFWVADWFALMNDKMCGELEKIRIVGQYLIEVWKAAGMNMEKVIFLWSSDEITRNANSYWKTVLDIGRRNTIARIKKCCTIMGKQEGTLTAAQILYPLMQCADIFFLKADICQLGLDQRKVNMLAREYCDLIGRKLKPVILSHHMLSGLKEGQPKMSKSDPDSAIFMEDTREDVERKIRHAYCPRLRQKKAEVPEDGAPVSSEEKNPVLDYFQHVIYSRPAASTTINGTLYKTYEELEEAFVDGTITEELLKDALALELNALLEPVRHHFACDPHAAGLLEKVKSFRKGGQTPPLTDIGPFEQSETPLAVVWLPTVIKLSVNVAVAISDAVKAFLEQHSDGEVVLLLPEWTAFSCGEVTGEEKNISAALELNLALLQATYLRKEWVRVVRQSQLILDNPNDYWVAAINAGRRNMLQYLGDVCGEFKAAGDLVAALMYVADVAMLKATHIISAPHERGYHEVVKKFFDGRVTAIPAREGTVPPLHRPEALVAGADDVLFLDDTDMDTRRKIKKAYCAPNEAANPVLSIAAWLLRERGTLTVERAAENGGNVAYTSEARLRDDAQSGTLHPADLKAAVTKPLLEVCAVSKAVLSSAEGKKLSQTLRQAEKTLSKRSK
The experiment can be described thus: Trypanosoma cruzi tyrosyl tRNA synthetase (TcYRS) _High Tyrosine SOP. Also: in the data most compounds retested in dose-response had high values. It is filed as functional. The settings on record: 30 µM.

The target in experiment [9] is T4, Tyrosyl-tRNA synthetase, putative (Trypanosoma cruzi (strain CL Brener)). The experiment can be described thus: Trypanosoma cruzi tyrosyl tRNA synthetase (TcYRS) SOP. It is filed as functional. The settings on record: 30 µM.
The target of experiment [10] is Chromo domain-containing protein 1 (Saccharomyces cerevisiae (strain ATCC 204508 / S288c) (Baker's yeast)) (UniProt P32657). In words: ScCHD-1 Enzyme Inhibition Assay. Also: in the data most compounds retested in dose-response had high values. In kind it is functional. The settings on record: 30 µM.
Sequence of Chromo domain-containing protein 1 (Saccharomyces cerevisiae (strain ATCC 204508 / S288c) (Baker's yeast)) (P32657 whole entry, the tested form may be a part): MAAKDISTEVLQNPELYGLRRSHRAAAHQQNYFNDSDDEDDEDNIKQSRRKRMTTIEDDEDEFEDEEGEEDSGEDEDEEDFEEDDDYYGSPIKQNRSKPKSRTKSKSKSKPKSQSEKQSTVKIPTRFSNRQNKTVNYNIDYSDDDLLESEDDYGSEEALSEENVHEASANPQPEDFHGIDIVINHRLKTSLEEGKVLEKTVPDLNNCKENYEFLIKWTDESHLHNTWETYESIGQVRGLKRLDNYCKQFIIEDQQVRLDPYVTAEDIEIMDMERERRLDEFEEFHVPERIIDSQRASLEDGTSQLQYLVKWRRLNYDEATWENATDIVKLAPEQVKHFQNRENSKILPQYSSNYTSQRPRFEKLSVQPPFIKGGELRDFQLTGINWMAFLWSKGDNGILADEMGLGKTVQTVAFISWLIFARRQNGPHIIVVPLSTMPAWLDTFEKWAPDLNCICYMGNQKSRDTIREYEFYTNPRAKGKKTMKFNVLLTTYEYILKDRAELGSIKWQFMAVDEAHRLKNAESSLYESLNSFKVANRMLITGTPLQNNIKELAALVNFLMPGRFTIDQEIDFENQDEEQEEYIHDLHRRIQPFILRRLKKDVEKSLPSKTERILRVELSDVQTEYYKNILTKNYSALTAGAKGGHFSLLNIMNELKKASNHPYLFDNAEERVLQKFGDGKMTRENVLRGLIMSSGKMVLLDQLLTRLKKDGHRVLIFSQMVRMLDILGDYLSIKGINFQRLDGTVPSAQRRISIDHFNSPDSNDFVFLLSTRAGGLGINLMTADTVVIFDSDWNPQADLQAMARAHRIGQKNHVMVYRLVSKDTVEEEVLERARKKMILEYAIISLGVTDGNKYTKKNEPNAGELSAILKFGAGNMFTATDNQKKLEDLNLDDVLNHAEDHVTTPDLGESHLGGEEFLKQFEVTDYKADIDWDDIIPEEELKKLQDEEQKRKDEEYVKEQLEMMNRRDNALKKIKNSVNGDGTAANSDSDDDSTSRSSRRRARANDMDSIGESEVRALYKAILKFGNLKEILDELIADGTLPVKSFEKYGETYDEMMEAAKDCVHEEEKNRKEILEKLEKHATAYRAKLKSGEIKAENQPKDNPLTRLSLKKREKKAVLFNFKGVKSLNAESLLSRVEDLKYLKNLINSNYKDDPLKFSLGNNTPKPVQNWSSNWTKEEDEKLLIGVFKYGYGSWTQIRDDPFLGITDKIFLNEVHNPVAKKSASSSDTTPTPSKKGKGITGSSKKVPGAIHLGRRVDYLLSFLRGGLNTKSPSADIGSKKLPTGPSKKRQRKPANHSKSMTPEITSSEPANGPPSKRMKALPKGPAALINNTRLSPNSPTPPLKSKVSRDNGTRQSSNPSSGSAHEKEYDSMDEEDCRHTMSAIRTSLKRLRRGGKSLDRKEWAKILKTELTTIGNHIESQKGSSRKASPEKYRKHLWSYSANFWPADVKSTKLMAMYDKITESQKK

Sequence of Sialic acid-binding Ig-like lectin 9 (Homo sapiens) (Q9Y336 whole entry): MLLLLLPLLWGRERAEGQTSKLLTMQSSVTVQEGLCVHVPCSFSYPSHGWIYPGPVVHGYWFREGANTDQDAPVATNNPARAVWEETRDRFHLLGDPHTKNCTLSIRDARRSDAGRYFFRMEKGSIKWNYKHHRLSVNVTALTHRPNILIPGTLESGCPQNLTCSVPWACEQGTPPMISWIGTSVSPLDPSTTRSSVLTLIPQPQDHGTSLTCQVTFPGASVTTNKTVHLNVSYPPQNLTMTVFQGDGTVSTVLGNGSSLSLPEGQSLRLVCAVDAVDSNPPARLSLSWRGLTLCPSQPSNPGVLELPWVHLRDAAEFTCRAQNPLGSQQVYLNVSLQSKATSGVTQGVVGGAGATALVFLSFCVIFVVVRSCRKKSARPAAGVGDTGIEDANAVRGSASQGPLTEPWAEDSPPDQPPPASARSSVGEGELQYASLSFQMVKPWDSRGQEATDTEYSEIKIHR
Sequence of Protein translocase subunit SecA (Escherichia coli (strain K12)) (P10408 whole entry): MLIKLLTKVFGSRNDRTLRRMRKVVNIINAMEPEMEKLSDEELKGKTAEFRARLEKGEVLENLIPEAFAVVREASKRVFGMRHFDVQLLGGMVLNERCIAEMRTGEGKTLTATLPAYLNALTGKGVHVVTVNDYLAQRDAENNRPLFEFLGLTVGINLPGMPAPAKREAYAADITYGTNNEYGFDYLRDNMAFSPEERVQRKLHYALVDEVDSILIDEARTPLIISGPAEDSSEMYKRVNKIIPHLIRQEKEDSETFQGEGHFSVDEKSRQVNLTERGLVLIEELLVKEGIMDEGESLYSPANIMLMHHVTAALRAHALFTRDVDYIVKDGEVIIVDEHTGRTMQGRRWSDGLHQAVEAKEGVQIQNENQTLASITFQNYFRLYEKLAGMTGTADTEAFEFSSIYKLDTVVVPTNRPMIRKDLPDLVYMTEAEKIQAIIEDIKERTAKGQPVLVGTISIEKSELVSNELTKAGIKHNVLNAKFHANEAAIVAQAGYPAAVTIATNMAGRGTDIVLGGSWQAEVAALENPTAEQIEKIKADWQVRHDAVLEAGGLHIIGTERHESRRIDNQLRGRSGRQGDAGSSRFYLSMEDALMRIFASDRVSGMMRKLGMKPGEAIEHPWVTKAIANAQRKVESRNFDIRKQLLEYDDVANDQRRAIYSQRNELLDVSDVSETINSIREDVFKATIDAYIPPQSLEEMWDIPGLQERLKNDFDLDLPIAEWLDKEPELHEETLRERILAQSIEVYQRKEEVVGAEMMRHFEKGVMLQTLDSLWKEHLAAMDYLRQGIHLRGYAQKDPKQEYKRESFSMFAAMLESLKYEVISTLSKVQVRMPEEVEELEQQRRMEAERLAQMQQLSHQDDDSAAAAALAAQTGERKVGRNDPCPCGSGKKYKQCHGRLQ

On to `COc1ccc(C(N)c2cccc(S(C)(=O)=O)c2)cc1` (stereo not given), for which the Percent Effect in [1] is -6.1%; in experiment [2], 18.7%; in experiment [3] it was 7.33%; in [4], 2.41%; in experiment [5], -6.65%; in experiment [6] it was 4.83%. In addition, the Percent Effect in experiment [7] is 9.08%; in experiment [8] it was 4.74%; in experiment [9] it was 15.4%; in experiment [10] it was -12.4%.

`FC(F)(F)c1nc(NC2CCCC2)c2ccccc2n1`: the Percent Effect is 1.99% in experiment [1]; -2.7% in experiment [2]; -2.53% in experiment [3]; -0.291% in experiment [4]; 5.94% in [5]; 9.76% in experiment [6]. Moreover, the Percent Effect in experiment [7] is 45.1%; in experiment [8], 0.532%; in experiment [9], -2.44%; in [10], 35%.

Take `CC(C)NC(=O)C1CN(C(=O)N2CCCC2)CC12CCOCC2` (stereo not given): the Percent Effect in experiment [1] was -1.18%; in experiment [2], -3.9%; in experiment [3], -4.49%; in [4] it was -1.27%; in experiment [5], -4.45%; in [6], -6.62%. Moreover, the Percent Effect was 5.24% in [7], 2.63% in [8], 2.56% in experiment [9] and 2.05% in [10].

Regarding `CN(C)c1ccccc1C(=O)N1C[C@@H](CN2CCCCC2)[C@@H](CO)C1`, the Percent Effect was -7.49% in [1]; 2.7% in experiment [2]; 6.19% in experiment [3]; 7.27% in [4]; -5.25% in experiment [5]; 16.6% in [6]. Also, the Percent Effect in experiment [7] was -22.6%; in experiment [8], 3.72%; in [9] it was 12.2%; in experiment [10], -3.83%.

For `CN(C)S(=O)(=O)N1CCCC(c2cccc(Cc3ccccc3)n2)C1` (stereo not given), the Percent Effect was -0.482% in experiment [1]; 6.67% in experiment [2]; -7.39% in [3]; -6.31% in experiment [4]; -5.31% in experiment [5]; 14.4% in [6]. Also, the Percent Effect is 58.5% in [7], -5.29% in experiment [8], 0% in experiment [9] and -8.36% in [10].

For the molecule `CN(CC1CCCCC1)C(=O)c1ccc(-n2ncc(C#N)c2N)cc1`, the Percent Effect is -0.675% in experiment [1]; 2.6% in experiment [2]; -3.53% in experiment [3]; -9.33% in experiment [4]; -9.22% in [5]; 7.37% in [6]. For the same molecule, the Percent Effect is 48.7% in [7], 4.9% in experiment [8], 16.5% in [9] and -3.77% in experiment [10].

For `Fc1cccc(-c2nc(CN3CCn4c(nnc4C4CC4)C3)co2)c1`, the Percent Effect in experiment [1] was 2.37%; in experiment [2] it was 0%; in [3], -4.75%; in experiment [4], -5.42%; in experiment [5] it was 1.33%; in experiment [6], 8.4%. In addition, the Percent Effect is 19% in experiment [7], 0.526% in experiment [8], 7.69% in experiment [9] and -19% in experiment [10].

For `c1csc(-c2nc(CN3CCn4c(nnc4C4CC4)C3)co2)c1`, the Percent Effect in experiment [1] was -2.65%; in experiment [2] it was 5.33%; in experiment [3], 1.96%; in experiment [4], -3.41%; in experiment [5] it was 2.66%; in experiment [6], 9.58%. In addition, the Percent Effect in experiment [7] is 7.72%; in experiment [8], 6.84%; in experiment [9], 5.13%; in [10], -5.6%.

Turning to `c1ccc(-n2ccc(CN3CCCC3Cn3cccn3)n2)cc1` (stereo not given), the Percent Effect in experiment [1] is -2.21%; in [2], -49.4%; in [3] it was 9.5%; in experiment [4] it was -5.97%; in experiment [5], -7.17%; in [6], 8.25%. Moreover, the Percent Effect in experiment [7] was 11.5%; in experiment [8] it was 0%; in experiment [9], -11.8%; in experiment [10], 3.12%.

`O=C(NCCc1cccnc1)N1CCCC1c1ccsc1` (stereo not given): the Percent Effect in experiment [1] was -6.89%; in [2] it was 17.9%; in experiment [3], -11.1%; in [4], 5.73%; in experiment [5], 3.69%; in experiment [6] it was 6.74%. Also, the Percent Effect in experiment [7] is 13.9%; in experiment [8], 5.26%; in [9], 22.9%; in experiment [10], -9.16%.

As for `FC(F)(F)Cn1ccnc1CN1CCCC1c1noc(C2CC2)n1` (stereo not given), the Percent Effect in experiment [1] is 0.298%; in [2], 10.7%; in experiment [3], -5.86%; in experiment [4], -3.01%; in [5] it was -4.43%; in [6], 15.7%. In addition, the Percent Effect in experiment [7] is 16.6%; in experiment [8], 4.74%; in experiment [9], 15.4%; in experiment [10], -9.44%.

In the case of `COc1cccc(-n2nnc(C(=O)N3CCNC(=O)C3)c2C)c1`, the Percent Effect is -4.4% in [1]; 15.4% in [2]; -22.9% in experiment [3]; 9.11% in experiment [4]; 0.41% in experiment [5]; 8.96% in [6]. The Percent Effect in experiment [7] is 16%; in experiment [8] it was 5.26%; in experiment [9], 25.3%; in experiment [10] it was 22.3%.
